Assay outcomes as filed in PubChem BioAssay.
miR-122 inh – raises miR-122 sensor activity in Huh7 cells; Huh7 psiCHECK-miR122 Renilla luciferase sensor, 48 h; activation, % at 12.5 µM; 0.14% of 340,000 active;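 active = mean activation of 30% or more, with every replicate also reaching 30%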;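 also: 0% = median of neutral control wells and 100% = median of positive control wells; higher luciferase signal means stronger suppression of miR-122 activity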
* hit, by the source's call. The sample as a whole holds a higher share of hits than the screen did.

SMILES | miR-122 inh
C[C@H](CO)N1C[C@H](C)[C@@H](CN(C)C(=O)Nc2ccc(F)cc2)Oc2c(NS(=O)(=O)c3ccccc3)cccc2C1=O | -128
COc1ccc(C#Cc2ccc3c(c2)O[C@H](CN(C)C(=O)CN2CCOCC2)[C@H](C)CN([C@H](C)CO)S3(=O)=O)cc1 | 50*
C[C@H](CO)N1C[C@H](C)[C@@H](CN(C)C(=O)Nc2ccccc2F)Oc2ncc(/C=C/c3ccccc3)cc2C1=O | -9
Cc1ccc(-c2cnc3c(c2)C(=O)N([C@@H](C)CO)C[C@H](C)[C@H](CN(C)C(=O)Cc2cccnc2)O3)cc1 | 10
C[C@@H]1CN([C@@H](C)CO)S(=O)(=O)c2ccc(C#Cc3ccc(F)cc3)cc2O[C@@H]1CN(C)S(=O)(=O)c1cn(C)cn1 | -74
C[C@H](CO)N1C[C@H](C)[C@@H](CN(C)C(=O)C2CCCCC2)Oc2ncc(C3=CCCC3)cc2C1=O | 2
C[C@@H]1CN([C@@H](C)CO)C(=O)Cc2cc(NC(=O)Nc3ccc(C(F)(F)F)cc3)ccc2O[C@H]1CN(C)Cc1ccc(Oc2ccccc2)cc1 | 35*
C[C@H](CO)N1C[C@H](C)[C@H](CN(C)C(=O)C2CCOCC2)Oc2cc(-c3ccc(C(=O)N(C)C)cc3)ccc2S1(=O)=O | 4
Cc1ccc(-c2cnc3c(c2)C(=O)N([C@@H](C)CO)C[C@H](C)[C@H](CN(C)C(=O)c2ccncc2)O3)cc1 | 0
CCC(=O)Nc1ccc2c(c1)OC[C@H](C)N(C(=O)c1ccccc1F)C[C@@H](C)[C@@H](OC)CN(C)C2=O | -3
Cc1noc(C)c1NC(=O)N(C)C[C@@H]1Oc2ncc(C#CCC(C)C)cc2C(=O)N([C@H](C)CO)C[C@H]1C | 8
O=C(C1CCOCC1)N1[C@H](CO)[C@H]2c3ccccc3NC[C@H]21 | 42*
CCc1c(C(=O)NCc2ccccc2Cl)[nH]c(C)c1C(C)=O | -118
C[C@@H]1CN([C@H](C)CO)C(=O)c2cc(-c3cncnc3)cnc2O[C@H]1CN(C)Cc1ccncc1 | 2
COCC(=O)N(C)C[C@H]1Oc2cc(C#Cc3cccnc3)ccc2S(=O)(=O)N([C@H](C)CO)C[C@H]1C | 51*
C[C@@H]1CN([C@@H](C)CO)C(=O)c2cccc(NC(=O)Nc3ccccc3)c2O[C@H]1CN(C)Cc1ccc(C(F)(F)F)cc1 | -115
CCC(=O)N1C[C@@H](C)[C@H](OC)CN(C)C(=O)c2ccc(NC(=O)C3CCCCC3)cc2OC[C@@H]1C | 2
Cc1ccc(N(Cc2ccco2)C(=O)c2ccc(N3CCCCC3)c([N+](=O)[O-])c2)cc1 | -165
CCCN(C)C[C@@H]1Oc2cc(C#Cc3ccccc3F)ccc2S(=O)(=O)N([C@@H](C)CO)C[C@H]1C | -2
C[C@H](CO)N1C[C@H](C)[C@H](CN(C)C(=O)C2CCCCC2)Oc2ncc(-c3cccc(C#N)c3)cc2C1=O | -2
Cc1ccc(S(=O)(=O)N(C)C[C@@H]2Oc3cc(-c4cccc(F)c4)ccc3S(=O)(=O)N([C@@H](C)CO)C[C@H]2C)cc1 | 9
CCC(=O)N(C)C[C@H]1Oc2ncc(-c3cccc(OC)c3)cc2C(=O)N([C@@H](C)CO)C[C@@H]1C | 2
CC(C)CC#Cc1ccc2c(c1)O[C@@H](CN(C)C(=O)NC1CCCC1)[C@H](C)CN([C@H](C)CO)S2(=O)=O | -24
C[C@H]1CN([C@@H](C)CO)S(=O)(=O)c2ccc(C#CC(C)(C)O)cc2O[C@@H]1CN(C)CC1CC1 | 3
CN1C(=O)c2cc(NC(=O)Cc3ccccc3)ccc2OC[C@@H]2O[C@@H](CC(=O)NCC3CC3)CC[C@@H]21 | -183
SMILES | miR-122 inh
Cc1ccc(S(=O)(=O)NCCN2CCOCC2)c(C)c1C | -92
C[C@@H]1CN([C@H](C)CO)S(=O)(=O)c2ccc(Br)cc2O[C@@H]1CN(C)S(C)(=O)=O | -3
C[C@H]1CN([C@@H](C)CO)C(=O)c2cc(-c3ccncc3)cnc2O[C@@H]1CN(C)C(=O)C1CCOCC1 | -9
COc1ccc(OC)c(-c2cc(C3CCN(c4cc(Cl)nc(N)n4)CC3)[nH]n2)c1 | 46*
COc1ccc(-c2ccc3c(c2)O[C@@H](CN(C)C(=O)c2ccccc2F)[C@H](C)CN([C@H](C)CO)S3(=O)=O)cc1 | -11
C[C@@H]1CN([C@H](C)CO)C(=O)Cc2cc(NC(=O)Nc3ccc4c(c3)OCO4)ccc2O[C@@H]1CN(C)C(=O)Nc1cccc2ccccc12 | -129
C[C@@H]1CN([C@@H](C)CO)C(=O)c2cc(/C=C/c3ccccc3)cnc2O[C@@H]1CN(C)Cc1cccc(C(=O)O)c1 | 3
Cc1ccc(-n2ncc(C(=O)Nc3cc(Cl)ccc3C)c2C2CCNCC2)cc1C | 36*
C[C@@H]1CN([C@H](C)CO)S(=O)(=O)c2ccc(C#CC3CC3)cc2O[C@@H]1CN(C)C(=O)C1CC1 | 14
C[C@H](CO)N1C[C@H](C)[C@@H](CN(C)Cc2ccc3c(c2)OCO3)Oc2c(NC(=O)Nc3ccccc3)cccc2C1=O | -95
C[C@H]1CN([C@@H](C)CO)C(=O)c2cc(/C=C/c3ccccc3)cnc2O[C@@H]1CN(C)C(=O)c1ccncc1 | -5
COc1ccc(S(=O)(=O)N(C)C[C@@H]2Oc3cc(-c4cccc(F)c4)ccc3S(=O)(=O)N([C@H](C)CO)C[C@H]2C)cc1 | 39*
CC(=O)Oc1ccc2c(c1)C(=O)c1ccccc1CO2 | 35*
C[C@H]1CN([C@@H](C)CO)C(=O)c2cc(C#Cc3ccccn3)cnc2O[C@@H]1CN(C)CC1CCOCC1 | 0
C[C@H]1CN([C@@H](C)CO)S(=O)(=O)c2ccc(-c3cncnc3)cc2O[C@@H]1CN(C)Cc1ccccc1 | 4
C[C@@H]1CN([C@H](C)CO)C(=O)c2cc(C#Cc3ccccn3)cnc2O[C@@H]1CN(C)CC1CCOCC1 | -1
C=CCNC(=O)c1ccccc1NC(=O)c1ccc(Cl)c(S(=O)(=O)Nc2cc(C)ccc2C)c1 | -102
CCC(=O)Nc1ccc2c(c1)C(=O)N(C)C[C@@H](OC)[C@H](C)CN(C(C)=O)[C@H](C)CO2 | -4
CCS(=O)(=O)Nc1ccc2c(c1)C(=O)N(C)C[C@@H](OC)[C@@H](C)CN[C@H](C)CO2 | -1
C[C@H](CO)N1C[C@H](C)[C@@H](CN(C)CC2CCCC2)Oc2ncc(-c3cccc(F)c3)cc2C1=O | -4
C[C@H](CO)N1C[C@H](C)[C@@H](CN(C)Cc2cccc(C(=O)O)c2)Oc2ncc(/C=C/c3ccccc3)cc2C1=O | 1
COc1cccc(-c2cnc3c(c2)C(=O)N([C@H](C)CO)C[C@H](C)[C@H](CN(C)C(=O)Nc2ccccc2F)O3)c1 | 2
COc1cccc(N2CCN(c3ncnc4c3[nH]c3ccc(F)cc34)CC2C)c1 (centres undefined) | 32*
CCOc1ccc2nc(NS(=O)(=O)c3cccs3)sc2c1 | 34*
Cc1cc(C(F)F)n2ncc(C(=O)NCCc3ccccc3Cl)c2n1 | 33*
SMILES | miR-122 inh
CC(C)C#Cc1ccc2c(c1)O[C@H](CN(C)C(=O)c1ccncc1)[C@H](C)CN([C@H](C)CO)S2(=O)=O | 53*
C[C@@H]1CN([C@H](C)CO)S(=O)(=O)c2ccc(-c3ccc(C(=O)N(C)C)cc3)cc2O[C@H]1CN(C)C(=O)C1CCOCC1 | -15
CO[C@@H]1CN(C)C(=O)c2cc(NC(=O)Nc3ccccc3)ccc2OC[C@H](C)NC[C@H]1C | -2
C[C@H](CO)N1C[C@H](C)[C@H](CN(C)C(=O)Nc2ccc3c(c2)OCO3)Oc2ncc(-c3ccc(F)cc3)cc2C1=O | -24
C[C@H](O)C#Cc1cnc2c(c1)C(=O)N([C@@H](C)CO)C[C@H](C)[C@@H](CN(C)C(=O)CN(C)C)O2 | -4
COc1ccccc1-c1cnc2c(c1)C(=O)N([C@H](C)CO)C[C@H](C)[C@@H](CN(C)C(=O)CN(C)C)O2 | 6
